Each structure is given as a SMILES string. Among all 77,000 compounds or so, about 4,600 (6%) were called active. About 1% were inconclusive and are not listed. Many of the other results were omitted from the sample, so actives are more common in it than they were. Values without a mark were called inactive.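 How the source made its calls: active means mean inhibition above about 93%, with at least 55% of replicates each passing it (limit read from the data, passing the limit was not always enough); inconclusive means only one of those two conditions holds; inactive means neither condition holds.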

The text below walks through data of PubChem BioAssay AID624255 (Broad Institute, 2012).

The assay can be described thus: growth inhibition of T. cruzi in host fibroblasts – cell-based, beta-gal Tulahuen parasites, NIH3T3 host, luminescence, primary screen (AID 624255). Particulars: T. cruzi beta-gal in NIH3T3, GalScreen luminescence, 90 h; at 8.34 µM; active compounds read high.
Usually inhibition stands for the change of the read-out against control, counted positive when it falls. As for `CC(=O)N(C)C[C@H]1Oc2ncc(C#Cc3ccccn3)cc2C(=O)N([C@H](C)CO)C[C@@H]1C`, the inhibition is 57.3%.

Regarding `C[C@@H](NC(=O)[C@H]1[C@H](CO)[C@H]2Cn3c(cccc3=O)[C@H]2N1C(=O)C1CC1)c1ccccc1`, the inhibition is -11.1%.

Turning to `CCC(=O)N1C[C@H](C)[C@H](OC)CN(C)C(=O)c2ccc(NC(=O)Nc3ccccc3)cc2OC[C@H]1C`, the inhibition is -75.2%.

`Cc1noc(C)c1NC(=O)Nc1ccc2c(c1)C(=O)N([C@H](C)CO)C[C@H](C)[C@@H](CN(C)S(C)(=O)=O)OCCCC[C@H](C)O2`: the inhibition was 11.5%.

On to `C[C@@H]1CN([C@H](C)CO)C(=O)c2cc(-c3cccc(C#N)c3)cnc2O[C@H]1CN(C)C(=O)C1CCC1`, for which the inhibition is -99.6%.

Consider `CCCN1C[C@@H](C)[C@@H](OC)CN(C)C(=O)c2ccc(NC(=O)Nc3cccc(F)c3)cc2OC[C@@H]1C`, for which the inhibition is 9.75%.

Take `CN(C)C(=O)[C@@H]1[C@@H](CO)[C@@H]2Cn3c(cccc3=O)[C@@H]2N1C(=O)C1CCC1`: the inhibition is -8.64%.

Consider `C[C@H](CO)N1C[C@H](C)[C@H](CN(C)C(=O)C2CCOCC2)Oc2ncc(C#Cc3ccccc3F)cc2C1=O`, for which the inhibition was -27.2%.

Regarding `N#C[C@H]1[C@@H](c2ccc(C3=CCCCC3)cc2)[C@@H](CO)N1C(=O)NC1CCCCC1`, the inhibition is 101% (active).

For the compound `N#Cc1ccc(-c2ccc3c(c2)[C@H]2[C@H](CCN2Cc2ccc4c(c2)OCO4)[C@@H](CO)N3)cc1`, the inhibition was 79.2%.

Regarding `CN1C(=O)c2cc(NC(=O)c3ccccc3)ccc2OC[C@@H]2O[C@@H](CC(=O)NC3CCCC3)CC[C@H]21`, the inhibition is 18.9%.

Consider `Cc1noc(C)c1NC(=O)Nc1ccc2c(c1)C(=O)N([C@@H](C)CO)C[C@@H](C)[C@H](CN(C)C(=O)Nc1ccc(C(F)(F)F)cc1)OCCCC[C@@H](C)O2`, for which the inhibition is 27.1%.

`COc1ccccc1-c1cn(CC[C@H]2CC[C@H](NC(=O)C3CCOCC3)[C@@H](CO)O2)nn1`: the inhibition is 7.67%.

Consider `CO[C@H]1CN(C)C(=O)c2cc(NC(=O)Nc3c(C)noc3C)ccc2OC[C@@H](C)N(CCC(F)(F)F)C[C@H]1C`, for which the inhibition is 6.32%.

For the compound `O=C(C[C@@H]1C[C@H]2c3cc(NC(=O)Nc4ccccc4)ccc3O[C@H]2[C@@H](CO)O1)NCc1cccnc1`, the inhibition was -4.79%.

Take `CO[C@@H]1CN(C)C(=O)c2ccc(NC(=O)Nc3cc(Cl)cc(Cl)c3)cc2OC[C@H](C)NC[C@H]1C`: the inhibition is -5.93%.

For `COCC#Cc1ccc2c(c1)O[C@H](CN(C)C(=O)CC1CC1)[C@@H](C)CN([C@@H](C)CO)S2(=O)=O`, the inhibition was 72.2%.

With `C[C@@H]1CN([C@@H](C)CO)C(=O)CCCn2cc(nn2)CO[C@@H]1CN(C)S(=O)(=O)c1cccc(F)c1`, the inhibition was -8.28%.

`C/C=C/c1ccc2c(c1)O[C@H](CN(C)C(=O)Nc1ccccc1)[C@H](C)CN([C@@H](C)CO)S2(=O)=O`: the inhibition was 45.2%.

With `O=C(C1CC1)N1CCCCN2[C@H](CO)[C@H](c3ccc(-c4cccc(F)c4)cc3)[C@H]2C1`, the inhibition is 95.6% (active).

`COc1ccc(S(=O)(=O)Nc2ccc3c(c2)C(=O)N([C@H](C)CO)C[C@H](C)[C@H](CN(C)Cc2ccc(C(F)(F)F)cc2)O3)cc1`: the inhibition was 100% (active).

On to `COc1cccc(NC(=O)N[C@@H]2CC[C@H](CC(=O)NCc3ccccn3)O[C@H]2CO)c1`, for which the inhibition was -39.2%.

As to `OC[C@@H]1[C@H](c2ccc(C3=CCCC3)cc2)[C@H]2CN(Cc3ccncc3)CCCCN12`, the inhibition was 75.8%.

Turning to `C[C@H]1CN([C@@H](C)CO)C(=O)c2cc(C#Cc3ccccc3F)cnc2O[C@@H]1CN(C)C(=O)C1CC1`, the inhibition is -11.1%.

As to `C[C@@H]1CN([C@H](C)CO)C(=O)c2cc(NC(=O)Nc3cccc4ccccc34)ccc2O[C@@H](C)CCCCO[C@H]1CN(C)S(=O)(=O)c1cccs1`, the inhibition is 23.5%.

For `O=C(C[C@H]1C=C[C@H](NC(=O)NC2CCCCC2)[C@H](CO)O1)NCc1ccccc1`, the inhibition is -29.6%.

On to `O=C(C[C@@H]1C[C@@H]2c3cc(NC(=O)Nc4ccc(C(F)(F)F)cc4)ccc3O[C@@H]2[C@@H](CO)O1)NCCc1ccccc1`, for which the inhibition is 93.5%.

For `O=C(C[C@@H]1CC[C@H]2[C@@H](COC[C@@H](O)CN2C(=O)c2ccc3c(c2)OCO3)O1)NC1CCCC1`, the inhibition is 27%.

Turning to `COc1ccc(CN(C)C[C@@H]2OCCCC[C@@H](C)Oc3ccc(NC(=O)Nc4ccc(OC)cc4)cc3C(=O)N([C@@H](C)CO)C[C@@H]2C)cc1`, the inhibition was 24.8%.

`C[C@@H]1CN([C@@H](C)CO)C(=O)c2cc(-c3cncnc3)cnc2O[C@@H]1CN(C)C(=O)c1ccccc1F`: the inhibition is 92.3%.

On to `C[C@H]1CN([C@@H](C)CO)C(=O)Cc2cc(NC(=O)Cc3cn(C)c4ccccc34)ccc2O[C@@H]1CN(C)Cc1ccc(C(F)(F)F)cc1`, for which the inhibition was 103% (active).

As to `CCC(=O)Nc1ccc2c(c1)C(=O)N(C)[C@H]1CC[C@H](CC(=O)NC3Cc4ccccc4C3)O[C@H]1CO2`, the inhibition is 37.2%.

For the compound `Cc1cccc(S(=O)(=O)N2CC[C@@H]3[C@H]2c2cc(C#Cc4ccc(F)cc4)ccc2N[C@@H]3CO)c1`, the inhibition is 12.4%.

Take `COC(=O)C[C@@H]1CC[C@H]2[C@H](COc3ccc(NC(=O)c4cccs4)cc3C(=O)N2C)O1`: the inhibition is 2.22%.

As for `COc1ccc(CN(C)C[C@H]2OCCCC[C@@H](C)Oc3ccc(NS(C)(=O)=O)cc3C(=O)N([C@@H](C)CO)C[C@H]2C)cc1`, the inhibition was 89.5%.

For the compound `COCC(=O)N1[C@H](CNC(=O)c2ccccn2)[C@H](c2ccccc2)[C@@H]1CO`, the inhibition is 26.4%.

As to `CC=Cc1ccc2n(c1=O)C[C@@H]1[C@@H](CO)[C@H](C(=O)NCC3CC3)[C@H]2N1C(=O)c1ccccc1` (mixture of isomers), the inhibition is 35.2%.

On to `N#C[C@@H]1N[C@@H](CO)[C@@H]1c1ccc(C#Cc2ccccc2F)cc1`, for which the inhibition was 79.1%.

Consider `C[C@@H](O)C#Cc1ccc([C@@H]2[C@H]3CN(S(=O)(=O)c4ccccc4)CCCCN3[C@H]2CO)cc1`, for which the inhibition was 26.7%.

For the compound `C[C@@H]1CN([C@@H](C)CO)C(=O)c2cc(NC(=O)Nc3cccc4ccccc34)ccc2O[C@H]1CN(C)Cc1ccc(Oc2ccccc2)cc1`, the inhibition is 121% (active).

As to `C[C@@H]1CCCCO[C@@H](CN(C)CC2CC2)[C@H](C)CN([C@H](C)CO)C(=O)c2cc(NC(=O)C3CCCCC3)ccc2O1`, the inhibition was 102% (active).

In the case of `O=C(CN1CCOCC1)NCC[C@H]1CC[C@@H](NC(=O)Nc2ccc(Cl)cc2)[C@@H](CO)O1`, the inhibition is 46.9%.

Turning to `C[C@@H]1CN([C@H](C)CO)C(=O)c2cc(NS(=O)(=O)c3ccccc3)ccc2O[C@@H](C)CCCCO[C@@H]1CN(C)C(=O)CCC(F)(F)F`, the inhibition is -2.2%.

Turning to `COCC(=O)N(C)C[C@H]1Oc2ncc(-c3cccc(OC)c3)cc2C(=O)N([C@H](C)CO)C[C@H]1C`, the inhibition is -6.11%.

As for `COc1ccc(NC(=O)N(C)C[C@H]2OCCCC[C@@H](C)Oc3ccc(NC(=O)Nc4ccc5c(c4)OCO5)cc3C(=O)N([C@H](C)CO)C[C@@H]2C)cc1`, the inhibition was 9.34%.

For `COc1cccc(S(=O)(=O)Nc2ccc3c(c2)[C@H]2C[C@H](CC(=O)N4CCCCC4)O[C@@H](CO)[C@H]2O3)c1`, the inhibition was 32.8%.

On to `O=C(C[C@H]1CC[C@H]2[C@@H](COC[C@@H](O)CN2S(=O)(=O)c2cccc(Cl)c2)O1)NC1CCCC1`, for which the inhibition was -59.2%.

As for `Cc1ccc(S(=O)(=O)Nc2ccc3c(c2)C(=O)N([C@H](C)CO)C[C@H](C)[C@@H](CN(C)Cc2ccccc2)OCCCC[C@H](C)O3)cc1`, the inhibition was 38.8%.

With `C[C@@H]1CCCCO[C@@H](CN(C)S(=O)(=O)c2ccc(F)cc2)[C@@H](C)CN([C@@H](C)CO)C(=O)c2cc(NC(=O)Nc3ccc4c(c3)OCO4)ccc2O1`, the inhibition was 23.6%.

As for `C[C@@H]1CN([C@H](C)CO)S(=O)(=O)c2ccc(C#CCC3CCCC3)cc2O[C@H]1CN(C)C(=O)CC1CC1`, the inhibition is 119% (active).

Take `CCC(=O)N1C[C@H](C)[C@@H](OC)CN(C)C(=O)c2cc(NC(=O)c3cnccn3)ccc2OC[C@@H]1C`: the inhibition was 11%.

Take `OC[C@@H]1[C@H](c2ccc(C#CC3(O)CCCC3)cc2)[C@H]2CN(Cc3cncnc3)CCCCN12`: the inhibition is 101% (active).

For the compound `O=S(=O)(Cc1ccccc1)N1CCCCN2[C@@H](CO)[C@@H](c3ccc(-c4ccc(F)cc4)cc3)[C@@H]2C1`, the inhibition is 98.2% (active).

For `O=S(=O)(Cc1ccccc1)N1CCCCN2[C@@H](CO)[C@H](c3ccc(-c4cccnc4)cc3)[C@@H]2C1`, the inhibition is 106% (active).

Consider `CC(C)CC#Cc1ccc2c(c1)O[C@@H](CN(C)C(=O)c1ccccc1F)[C@H](C)CN([C@H](C)CO)S2(=O)=O`, for which the inhibition is 54%.

Take `Cc1noc(C)c1NC(=O)N(C)C[C@@H]1OCCCC[C@H](C)Oc2ccc(NC(=O)NC3CCCCC3)cc2C(=O)N([C@H](C)CO)C[C@@H]1C`: the inhibition is 22.8%.

`N#C[C@@H]1[C@@H](c2ccc(-c3ccccc3F)cc2)[C@@H](CO)N1C(=O)C1CC1`: the inhibition was 71.7%.

Turning to `O=C(C[C@H]1CC[C@@H]2[C@H](COC[C@H](O)CN2Cc2ccc(Oc3ccccc3)cc2)O1)N1CCN(c2ccccc2)CC1`, the inhibition was 117% (active).

For `C[C@@H]1CN([C@@H](C)CO)C(=O)c2cccc(NC(=O)c3cnccn3)c2O[C@H]1CN(C)Cc1ccc(-c2ccccc2)cc1`, the inhibition was 98.7%.

`COc1ccc(S(=O)(=O)N(C)C[C@@H]2OCCCC[C@H](C)Oc3ccc(NC(=O)NC4CCCCC4)cc3C(=O)N([C@H](C)CO)C[C@H]2C)cc1`: the inhibition was 94%.

Consider `Cn1cnc(S(=O)(=O)N2C[C@@H](O)COC[C@H]3O[C@H](CC(=O)N4CCN(c5ccccc5)CC4)CC[C@@H]32)c1`, for which the inhibition was -64.3%.
